Sampled rows, rich in hits. Any-hit rate of the full collection: about 1.1%.
HUVEC tox TNFa = HUVEC cytotoxicity counter-screen, TNF alpha stimulated | HUVEC TNFalpha-stimulated, Hoechst cell count, imaging | hit rate 0.17% among 93,000 | cell count reduction, % at 2 µM | AID 848;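 active = cell count reduction exceeding the screen mean by over 5 SD, scaled to untreated wells per plate, cut at about 78% in these data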;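 note: cells counted after 24 h of TNF alpha exposure following the 1 h pretreatment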
E-sel TNF inh = TNF alpha driven E-selectin expression inhibition; HUVEC TNFa-induced E-selectin immunofluorescence, high content; inhibition, % at 2 µM; hit rate 0.71% among 120,000; AID 1246;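 active = inhibition above the batch mean plus 3 SD, and confirmed as a hit on visual image review, cut at about 43% in these data; inconclusive = passes the inhibition cutoff but fails visual image review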
VCAM1 TNFa inh = reduces TNF alpha induced VCAM1 expression in HUVEC | HUVEC TNFa-induced VCAM-1 immunofluorescence, high-content imaging | inhibition, % at 2 µM | hit rate 0.48% among 95,000;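 active = inhibition above the batch mean plus 3 SD, with images confirmed as a hit by eye, cut at about 37% in these data; inconclusive = inhibition above that limit but hit not confirmed in images; inactive = inhibition not above that limit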
F-actin modifier = alters cytoskeleton assembly in HUVEC cells; HUVEC TNFa F-actin phalloidin imaging, high content; hit rate 0.18% among 91,000; inhibition, % at 2 µM; AID 836;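 active = inhibition above the batch mean plus 3 SD and confirmed as a hit by visual image inspection, cut at about 30% in these data, passing the limit was not always enough; inconclusive = above the inhibition threshold but rejected on visual inspection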
Each line names hits and unclear results; the compound was inactive in the other large screens.

CC(NC(=O)COC(=O)Cc1ccsc1)C1CC2CCC1C2 (centres undefined)	VCAM1 TNFa inh 88.1
Cn1c(CNc2ccccc2)nc2ccccc21	none (no result: E-sel TNF inh)
O=C(NCc1ccco1)C1CC(=O)N(c2ccc(F)cc2)C1 (centres undefined)	VCAM1 TNFa inh 85.0
Cc1cc(C(=O)NN=C2C3CC4CC(C3)CC2C4)c2ccccc2n1	VCAM1 TNFa inh 52.3
NC1=Nc2cccc3cccc1c23	none (no result: HUVEC tox TNFa, VCAM1 TNFa inh, F-actin modifier)
N#CC(C#N)=C/C(C#N)=C(/N)N1CCN(c2ccc(Cl)cc2)CC1	E-sel TNF inh 97.3
CN(Cc1ccccc1)C(=O)c1ccccc1NC(=O)c1ccccc1	F-actin modifier 51.3
CCOC(=O)c1noc(C)c1C(=O)Nc1nc(C)cc(C)n1	none (no result: HUVEC tox TNFa, VCAM1 TNFa inh, F-actin modifier)
CCOc1ccccc1NC(=O)N1CCCC1C(=O)Nc1ccc(NC(C)=O)cc1 (centres undefined)	none
CCOc1cc(NC(=O)c2ccco2)c(OCC)cc1NC(=O)Cc1cccc(OC)c1	none
Cc1ccc(OCC(=O)Nc2ccc(Cl)cc2)c(-n2nc3ccccc3n2)c1	none
CCc1ccc(N2CC(C(=O)NCc3ccco3)CC2=O)cc1 (centres undefined)	none
NC(=O)NOCc1ccccc1	E-sel TNF inh 68.3 (no result: HUVEC tox TNFa, VCAM1 TNFa inh, F-actin modifier)
CCOc1cccc(C(=O)Nc2cccc(-c3nc4ncccc4o3)c2C)c1	none (no result: HUVEC tox TNFa, VCAM1 TNFa inh, F-actin modifier)
COc1ccc(/C=C/C(=O)c2cc(F)ccc2OC(=O)c2ccc(OC)c(OC)c2)cc1OC	none (no result: HUVEC tox TNFa, VCAM1 TNFa inh, F-actin modifier)
COc1ccc(CC(=O)NC(C)c2nnc(SCCOc3ccc(OC)cc3)n2C)cc1 (centres undefined)	HUVEC tox TNFa 83.4
CC(=O)N1CCc2cc(Br)cc(S(=O)(=O)NCCCN3CCC(C)CC3)c21	none
Cc1cc(C)cc(C(=O)Oc2coc(CSc3nnc(NC(=O)C4CC4)s3)cc2=O)c1	E-sel TNF inh 61.1 (no result: HUVEC tox TNFa, VCAM1 TNFa inh, F-actin modifier)
COc1ccc(-c2cc(C(F)(F)F)nc(S(=O)(=O)CCC(=O)N3CCOCC3)n2)cc1	VCAM1 TNFa inh 97.6
COc1ccc(C(=O)n2ccc(C)n2)cc1Br	none
CC(=O)Nc1ccc(S(=O)(=O)NC2(C(F)(F)F)C(=O)Nc3c2c(=O)n(C)c(=O)n3C)cc1 (centres undefined)	none
O=C(Cn1cccc1C(=O)c1ccccc1)NCc1ccco1	none (no result: E-sel TNF inh)
NC1=CC(=O)c2cccc3cccc1c23	VCAM1 TNFa inh 43.3 (no result: E-sel TNF inh, F-actin modifier)
COc1ccc(C(C#N)N2CCCCCC2)cc1OC (centres undefined)	none
COc1ccc(/C=C/CN2CCC(CO)(Cc3ccccc3Cl)CC2)cc1	none (no result: HUVEC tox TNFa, VCAM1 TNFa inh, F-actin modifier)
CC(CCc1ccccc1)NC(=O)/C=C/c1ccc(Cl)cc1 (centres undefined)	E-sel TNF inh 65.3 (no result: HUVEC tox TNFa, VCAM1 TNFa inh, F-actin modifier)
Cc1ccc(NS(=O)(=O)c2ccc3[nH]c(=O)[nH]c3c2)c(C)c1	none (no result: HUVEC tox TNFa, VCAM1 TNFa inh, F-actin modifier)
CC[n+]1c(/C=C2/C=C(C)CC(C)(C)C2)sc2ccc(OC)cc21	E-sel TNF inh 67.4
NC(=O)CC(NC(=O)OCc1ccccc1)C(=O)O (centres undefined)	none
CCOc1ccc2[nH]c(C)c(CN3CCOCC3)c(=O)c2c1	F-actin modifier 75.9 (no result: E-sel TNF inh)
CCOC(=O)c1cnc(SC)nc1Sc1ccccc1	none
Cc1ccc(CC2S/C(=C(/C#N)C(=O)NCc3ccco3)N(c3ccccc3)C2=O)cc1 (centres undefined)	F-actin modifier 63.4
C[C@@H]1CC[C@@]2(O[C@H](CCO)C[C@@H](O)[C@@H]2O)O1	E-sel TNF inh 63.5 (no result: HUVEC tox TNFa, VCAM1 TNFa inh, F-actin modifier)
CCOc1cc(NC(=O)c2ccco2)c(OCC)cc1NC(=O)CCC(=O)NCc1cccnc1	HUVEC tox TNFa 100.0, VCAM1 TNFa inh inconclusive, F-actin modifier inconclusive
O=C(Nc1ccccc1C(=O)NCc1ccccc1)c1ccccc1	none
CCOc1ccc(CCNC(=O)C2CCC(=O)N2C2CCCCC2)cc1OCC (centres undefined)	none (no result: E-sel TNF inh)
COC(=O)C(CC(C)C)NC(=O)/C=C/c1ccc(Cl)cc1 (centres undefined)	none (no result: HUVEC tox TNFa, VCAM1 TNFa inh, F-actin modifier)
CCOc1ccc2nc(NC(=O)CSC3=NCCS3)sc2c1	none
Cc1nnc(SCC(=O)NCc2ccco2)n1Cc1ccccc1	none
COc1ccc2nc(NC(=O)CSC3=NCCS3)sc2c1	E-sel TNF inh 100.0
O=C1OCC(CO)(CO)N=C1NNc1ccccc1Cl	F-actin modifier 31.3
O=C(NC(NC1CCS(=O)(=O)C1)C(=O)c1cccs1)c1ccccc1 (centres undefined)	VCAM1 TNFa inh 94.5
Cc1cc(C(=O)NN=C2CCCCC2)c2ccccc2n1	none (no result: HUVEC tox TNFa, VCAM1 TNFa inh, F-actin modifier)
CCOc1ccc2[nH]c(=O)c(CN(CCCN3CCOCC3)Cc3nnnn3Cc3ccc(OC)cc3)cc2c1	none (no result: HUVEC tox TNFa, VCAM1 TNFa inh, F-actin modifier)
O=S(=O)(c1ccc(Cl)cc1)c1snnc1-c1ccccc1	VCAM1 TNFa inh 49.9
O=C1Nc2ccc(S(=O)(=O)N3CCOCC3)c3cccc1c23	VCAM1 TNFa inh 89.2
COCCn1nnnc1CN(CCc1ccccc1)Cc1cc2ccc(C)cc2[nH]c1=O	none
Cc1nn(S(=O)(=O)c2ccccc2)c(C)c1Sc1ccc([N+](=O)[O-])cc1	F-actin modifier 45.8 (no result: E-sel TNF inh)
CCOc1ccc(-n2c(SCC(=O)Nc3ccc(OC)cc3)nc3c(c2=O)SCC3)cc1	HUVEC tox TNFa 81.7, VCAM1 TNFa inh 59.5
CCOc1ccc(C2=NNC(c3cccs3)=Nc3ccc(OC)cc32)cc1OCC	none
CN(C)c1ncc(S(=O)(=O)c2ccc(Cl)cc2)c(-c2ccccc2)n1	none
N#C/C(C(=O)NCc1ccco1)=C1/SC(Cc2ccc(Cl)cc2)C(=O)N1c1ccccc1 (centres undefined)	none
CC(=O)Nc1ccc(S(=O)(=O)NC2(C(F)(F)F)C(=O)Nc3c2c(=O)[nH]c(=O)n3C)cc1 (centres undefined)	F-actin modifier 34.0
Cc1cc(C)cc(OCc2nnc(SCC(=O)N3CCN(c4ccccc4)CC3)o2)c1	VCAM1 TNFa inh 100.0, F-actin modifier inconclusive (no result: HUVEC tox TNFa)
Cc1csc(NC(=O)CSc2nnc(-c3ccc(S(=O)(=O)N4CCCC4)cc3)o2)n1	VCAM1 TNFa inh 72.9 (no result: E-sel TNF inh)
O=C1Nc2ccc(S(=O)(=O)N3CCCC3)c3cccc1c23	none
COC(=O)Cn1cnc2c1c(=O)n(C)c(=O)n2C	E-sel TNF inh 99.8 (no result: HUVEC tox TNFa)
Cc1ccc(/C=C/C(=O)N2CCN(c3ncccn3)CC2)o1	none (no result: HUVEC tox TNFa, VCAM1 TNFa inh, F-actin modifier)
O=C(NCc1ccc(-n2cccc2)cc1)c1cccc(F)c1	none (no result: HUVEC tox TNFa, VCAM1 TNFa inh, F-actin modifier)
Cc1nn(S(=O)(=O)c2cccs2)c(C)c1Sc1ccc([N+](=O)[O-])cc1	none
COc1cc([N+](=O)[O-])ccc1NC(=O)C[n+]1ccccc1	none (no result: HUVEC tox TNFa, VCAM1 TNFa inh, F-actin modifier)
Cc1ccccc1C(=O)c1cccn1CC(=O)NCc1ccco1	E-sel TNF inh 61.8
Cc1ccc(-n2c(SCC(=O)Nc3nccs3)nc3c(c2=O)SCC3)cc1	E-sel TNF inh 96.8 (no result: HUVEC tox TNFa, VCAM1 TNFa inh, F-actin modifier)
COC(=O)c1nn(-c2nc(-c3cccc(OC)c3)cc(C(F)(F)F)n2)cc1[N+](=O)[O-]	none (no result: HUVEC tox TNFa, VCAM1 TNFa inh, F-actin modifier)
Cc1[nH]c2ccc(Br)cc2c(=O)c1CN1CCOCC1	none
O=C(Nc1ccc(Cl)cc1)c1cc2nc(-c3ccco3)cc(C(F)(F)F)n2n1	E-sel TNF inh 78.4
COc1cccc(C(C#N)N2CCCCC2)c1O (centres undefined)	F-actin modifier 47.7
COc1ccc2c(CC(=O)NC3CCCc4ccccc43)coc2c1 (centres undefined)	none (no result: HUVEC tox TNFa, VCAM1 TNFa inh, F-actin modifier)
COc1ccc(C2=NNC(c3cccs3)=Nc3ccc(OC)cc32)cc1	E-sel TNF inh 74.3
CC(C)C(c1nnnn1Cc1ccc2c(c1)OCO2)N1CCN(C)CC1 (centres undefined)	E-sel TNF inh 41.7
CCOC(=O)C1CCCN(Cc2ccccc2F)C1 (centres undefined)	E-sel TNF inh 74.6 (no result: HUVEC tox TNFa, VCAM1 TNFa inh, F-actin modifier)
